Inconclusive results are not listed. A number with no mark means an inactive call. Activity calls are given as the source filed them. The call rests on the fitted dose curve; in most records, active means well fitted cell-killing curve with a large enough effect; inconclusive means small, poorly fitted or top-dose-only effect, or effect the other way; inactive means no such curve, though single readings can be large or run the other way.
Potency means the concentration at half of the fitted maximal effect.

This assay is described as follows: Viability qHTS for spleen associated tyrosine kinase inhibitor (SYKi) drug resistant MV4-11 cells (AID 1963824). Further: nearly all actives have a fitted effect of over 35% in size. The note with it: SYKi-resistant MV4-11 viability, CellTiter-Glo, 72 h; series mostly up to 45 µM. The method, boiled down: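 SYK inhibitor-resistant MV4-11 AML cells, 500 per well, added to predispensed compounds and incubated 72 hr at 37 C, 5% CO2. Viability measured by CellTiter-Glo luminescence after 10 min at room temperature.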
(In general: Quantitative high-throughput screening tests each substance at several concentrations.)
On to `CC12CCC3C(C1)c1c(cc(O)c(C(=O)c4ccccc4)c1OC3(C)C)O2` (centres undefined), for which the Potency is 14.3 µM (active).

`CCOC(=O)C1(CCc2ccccc2)CCN(Cc2ccc(NC(C)=O)cc2)CC1`: the Potency was 23.1 µM (active).

Consider `CC1=CC2(O)/C=C/C(C)(O)C(O)C(O)/C=C/C(=O)OC23C(=O)NC(CC(C)C)C3C1C` (centres undefined), for which the Potency result was “inactive”. The same measure, in the same setting: as for `Cc1cccc(NC(=O)N[C@H]2CN(C)c3ccccc3C(c3ccccc3)=N2)c1`, the figure is 16.4 µM (active).

In the case of `COC1CC(=O)C23C(=O)NC(CC(C)C)C2C(C)=C(C)C(OO)C3/C=C(\C)CCC(O)C1O` (centres undefined), the Potency was 7.96 µM (active). Same read-out and setting: as for `ClC1=C(Cl)[C@]2(Cl)[C@@H]3[C@@H]4C[C@@H]([C@H]5O[C@@H]45)[C@@H]3[C@@]1(Cl)C2(Cl)Cl`, the figure is 30.6 µM (active); as for `C/C=C(\C)C(=O)O[C@@H]1[C@@H](C)[C@]2(O)C3C=C(C)C(=O)[C@@]3(O)CC(CO)=C[C@H]2C2C(C)(C)[C@@]21OC(=O)C(C)CC` (some centres undefined), 0.0045 µM (active); as for `CC1=C[C@H]2O[C@@H]3C[C@H]4OC(=O)/C=C/C=C/C(=O)OCC/C(C)=C/C(=O)OC[C@@]2(CC1)[C@]4(C)[C@]31CO1`, 0.0056 µM (active). For `CN1Cc2c(ccc3c2OCO3)[C@@H]2[C@H]1c1cc3c(cc1C[C@@H]2O)OCO3`, the Potency was 2.55 µM (active). Still for that read-out and setting: as for `Cn1ncnc1COc1nn2c(-c3c(F)cccc3F)nnc2cc1C1CCC1`, the entry is “inactive”. Regarding `CCN1C[C@]2(OC(=O)c3ccccc3NC(C)=O)CC[C@H](OC)[C@@]34[C@@H]2C[C@@H]([C@@H]13)[C@@]1(O)C[C@H](OC)[C@H]2C[C@@H]4[C@]1(O)[C@H]2OC`, the Potency was 4.11 µM (active). Turning to `CO[C@H]1C[C@H](O[C@H]2CC[C@]3(C=O)[C@H]4CC[C@]5(C)[C@@H](C6=CC(=O)OC6)CC[C@]5(O)[C@@H]4CC[C@]3(O)C2)O[C@H](C)[C@H]1O`, the Potency was 0.0399 µM (active). As for `CC1=CC2/C=C(\C)CCC(O)C3OC(C)(C)OC3CC(=O)OC23C(=O)NC(CC(C)C)C3C1C` (centres undefined), the Potency was 12.6 µM (active).

For the compound `Cc1ccc(-n2nccn2)c(C(=O)N2CCN(c3nc4cc(Cl)ccc4o3)CCC2C)c1` (centres undefined), the Potency was 9.2 µM (active). With `CO[C@H]1[C@H](O)[C@H](O[C@H]2CC[C@]3(C)C4CC[C@]5(C)[C@H](C6=CC(=O)OC6)CC[C@]5(O)C4CC[C@@H]3C2)O[C@@H](C)[C@@H]1O` (some centres undefined), the Potency was 0.0112 µM (active). With `COc1cc(C(=O)O[C@H]2[C@@H]3C=CO[C@@H](O[C@@H]4O[C@H](CO)[C@@H](O)[C@H](O)[C@H]4O)[C@@H]3[C@@]3(CO)O[C@@H]23)ccc1O`, the Potency entry is “inactive”. For the compound `CC(=O)O[C@H]1C(=O)[C@]2(C)C(O)C[C@H]3OC[C@@]3(OC(C)=O)[C@H]2[C@H](OC(=O)c2ccccc2)[C@]2(O)C[C@H](O)C(C)=C1C2(C)C` (some centres undefined), the Potency was 6.85 µM (active). On to `CCCCCn1cc(C(=O)Oc2cccc3cccnc23)c2ccccc21`, for which the Potency is 23.1 µM (active). Turning to `CC(=O)O[C@H]1CC[C@H]2[C@@H]3CC[C@H]4CC(=O)C=C(C)[C@]4(C)[C@H]3CC[C@]12C`, the Potency is 11.6 µM (active). With `C[N@@+]1(CC2CC2)CC[C@]23c4c5ccc(O)c4O[C@H]2C(=O)CC[C@@]3(O)[C@H]1C5`, the Potency entry was “inactive”.

Take `Cc1cc(C(=O)CN2CCCC2)c(C)n1-c1ccc(F)cc1`: the Potency was 16.4 µM (active). Still for that read-out and setting: the entry for `Cc1c(Cl)c(OCC(=O)N2CCN(C)CC2)nc2sc(C(=O)NC3CC3)c(N)c12` is “inactive”.

`CC[C@@H](C)[C@H]1C(=O)O[C@H](C(C)C)C(=O)N(C)[C@@H](C(C)C)C(=O)O[C@H](C(C)C)C(=O)N(C)[C@@H](C(C)C)C(=O)O[C@H](C(C)C)C(=O)N1C`: the Potency is 2.73 µM (active).

Regarding `C/C=C(\C)C(=O)OC1C2C3(C)CCC(OC4CC(OC)C(OC5OC(C)C(O)C(OC)C5O)C(C)O4)CC3CCC23OC32CCC(C(C)=O)C2(C)C1OC(=O)/C(C)=C/C` (centres undefined), the Potency was 3.9 µM (active). As for `COC(=O)CC1CC2(C(=O)c3c(O)cccc3C2(O)C(=O)OC)C(C)O1` (centres undefined), the Potency is 16.1 µM (active). Consider `CCCCCCC(C)(C)c1cc(O)c2c(c1)OC(C)(C)C1CC=C(CO)C[C@H]21` (some centres undefined), for which the Potency is 1.66 µM (active). As to `N#CC(OC1OC(COC2OC(CO)C(O)C(O)C2O)C(O)C(O)C1O)c1ccccc1` (centres undefined), the Potency entry was “inactive”. Regarding `CC(=O)C1CCC2C3CCC4C[C@@H](O)CCC4(C)C3CCC12C` (some centres undefined), the Potency was 14.6 µM (active).

Consider `C/C=C(\C)C(=O)OC1C(C)OC(OC2C(C)OC(OC3CCC4(C)C(=CCC5C4CCC4(C)C(C(C)OC6OC(COC7OC(CO)C(O)C(O)C7O)C(O)C(O)C6O)CCC54O)C3)CC2OC)C(O)C1OC` (centres undefined), for which the viability, % of control is 105% [at 9.25 µM].

The values above are taken from PubChem BioAssay (NCATS).
